Most compounds without a hit are left out; they make up all but 4.7% or so of the library.
DRD3 antagonist: qHTS of D3 Dopamine Receptor Antagonist: qHTS | D3R cells, DiscoveRx beta-arrestin luminescence, antagonist mode; hits give low values | max response, negative = inhibition, % | 2.5% of 360,000 active; in the data active = max response below about -50%; inconclusive = no clear call, values can overlap the other calls; also: % is scaled to controls: 0 for no effect and ±100 for the full control effect
Target sequence (P35462 whole entry, looked up): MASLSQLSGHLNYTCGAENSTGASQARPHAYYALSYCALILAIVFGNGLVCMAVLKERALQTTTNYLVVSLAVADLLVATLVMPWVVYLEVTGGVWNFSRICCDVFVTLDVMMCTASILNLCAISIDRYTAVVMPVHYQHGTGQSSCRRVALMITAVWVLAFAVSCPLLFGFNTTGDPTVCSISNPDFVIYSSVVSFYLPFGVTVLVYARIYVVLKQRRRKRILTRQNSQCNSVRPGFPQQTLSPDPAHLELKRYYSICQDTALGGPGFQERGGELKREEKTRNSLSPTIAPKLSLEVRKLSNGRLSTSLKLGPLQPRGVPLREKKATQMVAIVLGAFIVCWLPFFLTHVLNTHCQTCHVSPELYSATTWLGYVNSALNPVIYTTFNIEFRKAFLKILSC
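Cells expressing the human receptor were seeded at 1500 cells/well, incubated overnight at 37 degrees C in 5% CO2, then exposed to library compounds with dopamine controls for 90 minutes at 37 degrees C before luminescent detection.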
ATXN viability: Viability Counterscreen for Primary qHTS for Inhibitors of ATXN expression; 0.49% of 400,000 active; S2 cells (HEK-293 line with an ATXN2-luciferase reporter) viability, CellTiter-Fluor protease fluorescence, 24 h; Potency, µM (titrated, usually from 56.7 µM), hits mostly cytotoxic; also: potency is read from the fitted curve at half-maximal effect; nearly all actives have a fitted effect of over 40% in size
DRD3 agonist: qHTS of D3 Dopamine Receptor Agonist: qHTS; D(3) dopamine receptor (Homo sapiens), P35462; D3R DiscoveRx beta-arrestin cells, luminescence, 90 min; max activation, %; 0.58% of 410,000 active; in the data active = max activation above about 30%; also: 0% is about no effect
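Cells at 1500/well, incubated overnight, then treated with pinned compounds (dopamine as control) for 90 min at 37 degrees C. DiscoveRx reagent added for 30 - 60 minutes at room temperature; luminescence read.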
TGFb inhibitor: qHTS for Inhibitors of TGF-b | HepG2 CAGA-GFP TGF-b/SMAD3 reporter, GFP fluorescence, 18 h; TGF-beta stimulated, 500 pg/mL final | 1.2% of 410,000 active | Potency, µM (top dose mostly 46.1 µM), for inactives: at the highest dose activity, negative = inhibition, usual class: inhibitors; also: potency is read from the fitted curve at half-maximal effect; % is scaled to controls: 0 for no effect and ±100 for the full control effect; nearly all actives have a fitted effect of over 65% in size
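Per well, imaged GFP fluorescence of HEPG2 CAGA-GFP cells gives the signal; cells get compound, then TGF-beta (500 pg/mL final), 18 h at 37 degrees C; %Activity versus -TGF-beta and +DMSO controls.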
HepG2 tox: qHTS for Inhibitors of TGF-b: Cytotox Counterscreen. HepG2 CAGA-GFP viability, ATP luminescence, 18 h. Potency, µM (series often up to 46.1 µM), for the others: at the top dose activity change, negative = cytotoxicity, actives largely listed as cytotoxic. 0.76% of 410,000 active. AID 588856, 2011; also: potency is read from the fitted curve at half-maximal effect
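CellTiter-Glo luminescence gave cytotoxicity after 18 hours at 37 degrees C. The cells were HepG2 CAGA-GFP in 1% FBS DMEM, stimulated with 500 pg/mL TGF-beta after compound addition. %Activity was normalised to no-cell wells (complete cell-killing) and DMSO (no toxicity), and curves were fitted and classified.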
ATXN2 expr inh: Primary qHTS for Inhibitors of ATXN expression. HEK-293 ATXN2-luciferase reporter, luminescence, 24 h. Potency, µM (series often up to 57 µM), without a hit: at the highest dose activity change, negative = inhibition, actives largely listed as inhibitors. 0.72% of 360,000 active. AID 1745845, 2022; also: potency is read from the fitted curve at half-maximal effect; % is scaled to controls: 0 for no effect and ±100 for the full control effect; nearly all actives have a fitted effect of over 55% in size
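ATXN2-luciferase reporter cells (luciferase flanked by upstream and downstream ATXN2 gene portions) were treated 24 h at 37 °C with compounds at up to 57 uM. SteadyGlo luminescence gave expression; GF-AFC fluorescence gave viability.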
Active calls of the source: *; i = inactive; u = inconclusive; x = no result shown; [ ] = dose if it differs, or a comment. Unless noted, calls follow the shape of the dose curve; as a rule, active = well fitted curve in the direction sought with a large enough effect; inconclusive = small, poorly fitted or top-dose-only effect, or another doubt; inactive = no such curve, though single readings can be large; an effect the other way counts as inactive or inconclusive.

SMILES	DRD3 antagonist	ATXN viability	DRD3 agonist	TGFb inhibitor	HepG2 tox	ATXN2 expr inh
COc1ccccc1NS(=O)(=O)c1ccc(C)c(C(=O)NC2CCN(Cc3ccccc3)CC2)c1	u	i	-12.5	-14.8%	-19.4%	-22.6%
O=C(N/N=C/c1cccnc1)c1cccc(Br)c1	5.9	i	-1.0	6.8%	-2.2%	-2.0%
Cc1oc(-c2ccccc2Cl)nc1CS(=O)CC(=O)N1CCN(c2cccc(C(F)(F)F)c2)CC1 (configuration not stated)	x	x	-3.8	11.2µM*	-104.9%	x
CCOC(=O)C1CCN(Cc2ccc(C(=O)OC)cc2)CC1	-52.8*	i	-32.7	-11.1%	-14.1%	-7.4%
Cc1c(NC(=O)COC(=O)C2CC3C=CC2C3)c(=O)n(-c2ccccc2)n1C (configuration not stated)	-75.7*	i	-6.4	5.2%	0.0%	1.8%
Cc1c(C(=O)N(C)Cc2ccccc2)sc2nc(-c3ccc(F)cc3)cn12	x	x	-4.0	12.6µM*	-60.6%	x
O=C(COC(=O)c1ccc2ncsc2c1)NC(=O)C1CCCCC1	x	x	x	-4.0%	0.2%	x
CC1=C(C(=O)OC(C)C)C(c2cccs2)C(C(=O)OC(C)C)=C(C)N1	36.3	i	3.8	17.8µM*	-41.1%	-18.2%
COc1ccc(Cl)cc1C(=O)Nc1nnc2n1CCS2	x	i	-12.5	14.7%	0.4%	-12.2%
O=C(Nn1c(O)c(C=C2N=c3ccccc3=N2)sc1=S)c1ccccc1Cl	-54.9*	i	-2.2	15.3%	-22.8%	4.2%
Clc1cccc(-c2nc3ccc(Cl)cn3c2Cc2ccsc2)c1	-18.4	i	0.9	15.8µM*	-40.7%	46.0%
CCOc1ccc(-c2nc(SCC(=O)Nc3ccc4c(c3)OCO4)c(-c3ccc(F)cc3)[nH]2)cc1	x	i	-0.3	-12.6%	-28.3%	3.5%
c1ccc2c(c1)ccn2-n1ccc2ccccc21	x	x	x	15.8µM*	-57.5%	x
Cc1ccc(-n2c(=O)c3ccccc3n(CC(=O)Nc3cccc(C(F)(F)F)c3)c2=O)cc1	x	i	6.9	u	-4.2%	-31.1%
CC1(C)CC(=O)C(C(C#Cc2ccccc2)C2=C(O)CC(C)(C)CC2=O)=C(O)C1	-8.0	u	-10.3	u	-50.3%	u
C[C@H](NC(=O)c1nc[nH]c1C(=O)N1CCN(C(=O)OC(C)(C)C)CC1)C(=O)OC(C)(C)C	2.2	i	10.4	-0.9%	4.1%	0.6%
COc1cccc(-c2cnc3c(NC=O)cc(-c4ccoc4)cn23)c1	37.3	u	0.4	u	-0.7%	-9.4%
CCc1ccc(CN(Cc2cn[nH]c2-c2ccc(OC)cc2)C(=O)Nc2ccc(Br)cc2)cc1	x	x	17.4	7.94µM*	-39.7%	x
COc1ccccc1-c1cc2c(c(OC)c1)OCCN(C(=O)Cn1nc(-c3ccccc3)c3ccccc3c1=O)C2	x	i	x	x	x	x
C(=N\c1nc2ccccc2[nH]1)/c1cccs1	-56.6*	i	-1.6	1.1%	1.8%	6.7%
Cc1ccc(-n2cc(CN3CCC(CO)(Cc4cccc(C(F)(F)F)c4)CC3)cn2)cc1	-61.2*	i	-10.0	u	11.2µM*	-33.6%[11.3 µM]
CC(=O)NCC(=O)NC1CCCc2c1cnn2-c1ccc(C(C)(C)C)cc1 (configuration not stated)	12.8	i	5.6	17.2%	4.7%	-14.0%
CCOc1ccc(CCNC(=O)C2CCN(c3ncnc4c3nc3n4CCCCC3)CC2)cc1	x	x	66.4*	-2.1%	1.3%	x
Cc1c(C(=O)N(C)C2CCOC2)sc2ncnc(NCC3(c4ccccc4)CCOCC3)c12 (configuration not stated)	x	i	x	x	x	x
CCN1C(=O)c2ccccc2Sc2ccc(NC(=O)c3ccc(Cl)cc3)cc21	x	i	8.5	-33.8%	-0.1%	1.6%
